Data published in PubChem BioAssay (Tox21).
Records with an inconclusive call do not appear. Activity calls are given as the source filed them. Unless noted, calls come from the whole dose curve; as a rule, active = well fitted curve in the direction sought with a large enough effect in the repeat runs; inconclusive = weak or mixed curves; inactive = no such curve, though single readings can be large; an effect the other way counts as inactive or inconclusive.

Assays:
[1] = qHTS assay to identify small molecule agonists of the TGF-beta/Smad signaling pathway - cell viability counter screen (AID 1346829); note: top concentration of the series differs between compounds; nearly all actives have a fitted effect of over 45% in size
Outline: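 HEK 293T SBE-bla line, 5 hr compound exposure at 37 C, multiplexed CellTiter-Glo viability read by luminescence.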

[2] = qHTS assay to identify small molecule agonists of the TGF-beta/Smad signaling pathway (AID 1346859; active = well fitted activation curve with a large enough effect in the signal ratio in the repeat runs, not every such curve was filed as active; the % refers to the signal ratio; note: series mostly up to about 77 µM)
Outline: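 Smad-responsive beta-lactamase reporter cells (HEK 293T) received compounds from DMSO stocks after overnight attachment, were incubated 5 hr, then treated 2 hr with FRET substrate before dual-emission fluorescence measurement (405 nm excitation).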

[3] = target: Thyrotropin-releasing hormone receptor (Homo sapiens) (UniProt P34981); experiment: qHTS assay to identify small molecule antagonists of the thyrotropin-releasing hormone receptor (TRHR) signaling pathway (AID 1346877; active = well fitted inhibition curve with a large enough effect in the repeat runs, not every such curve was filed as active; note: series mostly up to about 51 µM)
Outline: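 Calcium signal in dye-loaded TRHR/HEK293 cells; compounds added 5 min before TRH (1 nM final); fluorescence monitored 3 min at 1 s steps.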

[4] = Human pregnane X receptor (PXR) small molecule agonists, qHTS cell viability counter screen (AID 1346977); note: nearly all actives have a fitted effect of over 50% in size
Outline: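 Measures live-cell protease fluorescence (CellTiter-Fluor) in PXR-Luc HepG2 cells treated 24hr with compounds at 37C. Cells had 5hr to attach before pin transfer of DMSO solutions.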

[5] = Caspase-3/7 induction in CHO-K1 cells by small molecules, qHTS assay (AID 1346980); note: nearly all actives have a fitted effect of over 15% in size
Outline: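 Wild-type cells were seeded at 1,500 per well and settled 5 hr at 37 C, 5% CO2, then exposed to DMSO-dissolved compounds for 17 hr. Caspase-Glo 3/7 reagent was added, and luminescence was read after 30min at room temperature.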

[6] = Caspase-3/7 induction in HepG2 cells by small molecules, qHTS cell viability counter screen (AID 1346981); note: series mostly up to about 92 µM; nearly all actives have a fitted effect of over 30% in size
Outline: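 After a 5-hr attachment period at 37 C and 5% CO2, wild-type HepG2 cells received compounds in DMSO. Sixteen hours later CellTiter-Fluor was dispensed and the fluorescent signal quantified after a further hour.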

[7] = target: Nuclear receptor subfamily 1 group I member 2 (Homo sapiens) (UniProt O75469); experiment: Human pregnane X receptor (PXR) small molecule agonists, qHTS assay (AID 1346982); note: nearly all actives have a fitted effect of over 35% in size
Outline: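 Tox21 qHTS; PXR-Luc HepG2; compounds pinned from DMSO; 24 hr, 37 C; ONE-Glo luciferase detection, 30 min room temperature.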

[8] = target: Nuclear receptor subfamily 1 group I member 2 (Rattus norvegicus) (UniProt Q9R1A7); experiment: Rat pregnane X receptor (rPXR) activation by small molecules, qHTS assay (AID 1346983); details: rPXR luciferase reporter cells, One-Glo luminescence, 24 h; max activation: stronger effect = higher value; note: nearly all actives have a fitted effect of over 20% in size
Outline: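 Cell-based rPXR luciferase reporter assay, 2,000 cells per well, rested 5hr at 37 C before compound addition in DMSO, then 24 hr at 37 C. One-Glo reagent was added and luminescence read after 30 min at room temperature.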

[9] = target: Nuclear receptor subfamily 1 group I member 2 (Homo sapiens) (UniProt O75469); experiment: CYP3A4 induction through human pregnane X receptor (PXR) by small molecules, qHTS assay (AID 1346984); note: nearly all actives have a fitted effect of over 40% in size
Outline: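 Cells (DPX-2; HepG2 with PXR element plus CYP3A4-promoter luciferase) settled 5hr, then were treated 24hr at 37C. A 3hr, 3uM-final Luciferin-IPA step preceded luminescence measurement with One-Glo.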

[10] = target: Cytochrome P450 2C19 (Homo sapiens) (UniProt P33261); experiment: Cytochrome P450 Family 2 Subfamily C Member 19 (CYP2C19) small molecule antagonists: luciferase reporter qHTS assay (AID 1671197); note: nearly all actives have a fitted effect of over 65% in size; note: potency is the fitted concentration of half-maximal effect; for activity change, negative = inhibition: series mostly up to about 120 µM
Outline: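 First, compounds are pinned into enzyme-substrate mix and held 10 min at room temperature. Second, NADPH regeneration solution is added and plates incubate 1 h at 37C. Third, detection reagent is added and luminescence read after 20 min.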

[11] = target: Cytochrome P450 2C9 (Homo sapiens) (UniProt P11712); experiment: Cytochrome P450 Family 2 Subfamily C Member 9 (CYP2C9) small molecule antagonists: luciferase reporter qHTS assay (AID 1671198); note: nearly all actives have a fitted effect of over 50% in size; note: potency is the fitted concentration of half-maximal effect; for activity change, negative = inhibition: series mostly up to about 120 µM
Outline: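 CYP2C9 activity was measured with a P450-Glo proluciferin substrate. Enzyme–substrate mix was held with compound for 10 min at room temperature, then NADPH regeneration solution was added for 1 h at 37C. Luciferin product was read as luminescence.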

[12] = target: Cytochrome P450 1A2 (Homo sapiens) (UniProt P05177); experiment: Cytochrome P450 Family 1 Subfamily A Member 2 (CYP1A2) small molecule antagonists: luciferase reporter qHTS assay (AID 1671199); note: nearly all actives have a fitted effect of over 50% in size; note: potency is the fitted concentration of half-maximal effect; for activity change, negative = inhibition: series mostly up to about 120 µM
Outline: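 Room-temperature CYP1A2 reaction with proluciferin substrate: compounds added from DMSO, 10 min preincubation, NADPH regeneration for 1 h. Luciferin detection reagent then added; luminescence recorded as RLU.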

[13] = target: Voltage-gated inwardly rectifying potassium channel KCNH2 (Homo sapiens) (UniProt Q12809); experiment: Human Ether-a-go-go-Related Gene (hERG) channel small molecule antagonists: fluorescence cell-based qHTS assay (AID 1671200);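 note: hERG-expressing U2OS cells given a thallium stimulus after FluxOR II dye loading; series mostly up to about 77 µM; nearly all actives have a fitted effect of over 50% in size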
Outline: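 Quantitative HTS in hERG-U2OS cells: thallium entry through the channel reports activity, read as continuous 480/540 nm fluorescence over 2 min after stimulus addition.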

[14] = Caspase-3/7 induction in HepG2 cells by small molecules, qHTS assay (AID 1346978); note: nearly all actives have a fitted effect of over 15% in size
Outline: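 Wild-type HepG2 cells (2,000/well) were settled 5 h at 37 C, 5% CO2, then exposed to compounds in DMSO for 17 h. Caspase-3/7 activity was read by luminescence 30 min after adding Caspase-Glo 3/7 reagent at room temperature.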

[15] = Caspase-3/7 induction in CHO-K1 cells by small molecules, qHTS cell viability counter screen (AID 1346979); note: nearly all actives have a fitted effect of over 35% in size
Outline: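 In the same wells as the caspase read, viability of compound-treated wild-type CHO-K1 cells was assessed using CellTiter-Fluor, added after 16hr at 37C and measured by fluorescence following 1hr further incubation.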

[16] = target: Cytochrome P450 2D6 (Homo sapiens) (UniProt P10635); experiment: Cytochrome P450 Family 2 Subfamily D Member 6 (CYP2D6) small molecule antagonists: luciferase reporter qHTS assay (AID 1671196); note: nearly all actives have a fitted effect of over 50% in size; note: potency is the fitted concentration of half-maximal effect; for activity change, negative = inhibition: series mostly up to about 120 µM
Outline: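 Room-temperature luminescent CYP2D6 activity assay: compound preincubated 10 min with enzyme–substrate mix, NADPH-initiated reaction 1 h, detection reagent 20 min before reading.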

[17] = target: Cytochrome P450 3A4 (Homo sapiens) (UniProt P08684); experiment: Cytochrome P450 Family 3 Subfamily A Member 4 (CYP3A4) small molecule antagonists: luciferase reporter qHTS assay (AID 1671201); note: nearly all actives have a fitted effect of over 50% in size; note: potency is the fitted concentration of half-maximal effect; for activity change, negative = inhibition: series mostly up to about 120 µM
Outline: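 Inhibition of CYP3A4 is measured as loss of light: the enzyme converts a proluciferin substrate to luciferin, detected luminescently. Reaction ran 1 h at room temperature with NADPH regeneration after a 10 min compound preincubation.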

[18] = target: Thyrotropin-releasing hormone receptor (Homo sapiens) (UniProt P34981); experiment: qHTS assay to identify small molecule agonists of the thyrotropin-releasing hormone receptor (TRHR) signaling pathway (AID 1346891; calls by dose curve;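 note: HEK293 cells expressing TRHR with calcium dye readout; series mostly up to about 58 µM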)
Outline: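 Agonist-mode calcium mobilisation screen: TRHR-transfected HEK293 cells cultured overnight (18 h), dye-loaded for 2 h at 37 °C, exposed to compounds, and monitored by fluorescence for 3 min.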
% is set by controls: 0 for no effect and ±100 for the full control effect.

Sequence of Cytochrome P450 2D6 (Homo sapiens) (P10635 whole entry, looked up): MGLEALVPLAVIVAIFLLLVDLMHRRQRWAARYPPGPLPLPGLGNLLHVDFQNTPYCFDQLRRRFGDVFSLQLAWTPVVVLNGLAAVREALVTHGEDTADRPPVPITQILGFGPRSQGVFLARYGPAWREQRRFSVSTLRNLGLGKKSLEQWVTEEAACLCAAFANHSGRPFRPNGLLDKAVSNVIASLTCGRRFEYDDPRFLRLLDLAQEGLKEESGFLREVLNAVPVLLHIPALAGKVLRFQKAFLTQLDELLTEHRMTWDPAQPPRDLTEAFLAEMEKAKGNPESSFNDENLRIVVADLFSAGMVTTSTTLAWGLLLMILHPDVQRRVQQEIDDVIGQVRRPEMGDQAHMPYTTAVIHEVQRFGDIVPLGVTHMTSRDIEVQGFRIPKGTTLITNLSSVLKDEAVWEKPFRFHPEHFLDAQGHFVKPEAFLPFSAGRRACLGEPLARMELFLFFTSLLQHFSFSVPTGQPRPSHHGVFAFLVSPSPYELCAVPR
Sequence of Thyrotropin-releasing hormone receptor (Homo sapiens) (P34981 whole entry, looked up): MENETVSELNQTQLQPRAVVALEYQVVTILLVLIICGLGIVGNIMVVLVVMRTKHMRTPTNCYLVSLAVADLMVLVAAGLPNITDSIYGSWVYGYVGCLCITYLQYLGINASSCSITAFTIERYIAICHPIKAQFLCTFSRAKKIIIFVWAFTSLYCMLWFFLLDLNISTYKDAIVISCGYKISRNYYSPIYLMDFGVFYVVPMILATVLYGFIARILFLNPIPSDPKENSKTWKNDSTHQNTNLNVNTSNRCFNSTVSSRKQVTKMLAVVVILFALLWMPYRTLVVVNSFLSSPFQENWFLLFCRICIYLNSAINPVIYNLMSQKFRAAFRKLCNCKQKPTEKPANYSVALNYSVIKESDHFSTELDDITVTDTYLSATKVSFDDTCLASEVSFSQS
Sequence of Cytochrome P450 2C9 (Homo sapiens) (P11712 whole entry, looked up): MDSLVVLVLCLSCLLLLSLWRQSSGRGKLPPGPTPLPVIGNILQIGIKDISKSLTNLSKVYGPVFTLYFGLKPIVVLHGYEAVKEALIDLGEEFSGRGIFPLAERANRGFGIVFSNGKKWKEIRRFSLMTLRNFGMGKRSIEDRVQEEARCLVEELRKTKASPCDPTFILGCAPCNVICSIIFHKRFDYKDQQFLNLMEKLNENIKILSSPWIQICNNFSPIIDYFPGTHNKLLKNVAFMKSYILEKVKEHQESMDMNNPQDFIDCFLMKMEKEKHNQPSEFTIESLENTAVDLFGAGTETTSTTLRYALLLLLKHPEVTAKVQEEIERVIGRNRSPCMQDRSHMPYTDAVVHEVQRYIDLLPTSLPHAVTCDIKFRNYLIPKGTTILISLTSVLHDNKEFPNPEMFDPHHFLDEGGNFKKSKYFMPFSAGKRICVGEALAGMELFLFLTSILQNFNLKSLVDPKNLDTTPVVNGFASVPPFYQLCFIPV
Sequence of Cytochrome P450 1A2 (Homo sapiens) (P05177 whole entry, looked up): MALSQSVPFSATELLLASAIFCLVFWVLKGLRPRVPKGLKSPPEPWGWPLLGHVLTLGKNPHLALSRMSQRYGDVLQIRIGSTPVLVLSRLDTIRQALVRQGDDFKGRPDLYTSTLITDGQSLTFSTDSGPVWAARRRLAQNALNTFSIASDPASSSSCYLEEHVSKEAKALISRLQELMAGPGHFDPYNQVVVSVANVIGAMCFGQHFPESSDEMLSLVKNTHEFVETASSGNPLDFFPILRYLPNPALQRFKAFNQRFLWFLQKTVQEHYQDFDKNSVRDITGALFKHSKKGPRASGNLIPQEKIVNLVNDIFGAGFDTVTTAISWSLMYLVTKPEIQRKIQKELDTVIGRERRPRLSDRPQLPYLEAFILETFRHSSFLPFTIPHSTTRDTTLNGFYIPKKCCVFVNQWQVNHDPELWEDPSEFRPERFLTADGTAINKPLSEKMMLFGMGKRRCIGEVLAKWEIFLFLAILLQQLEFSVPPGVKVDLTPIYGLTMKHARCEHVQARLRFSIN
Sequence of Nuclear receptor subfamily 1 group I member 2 (Homo sapiens) (O75469 whole entry, looked up): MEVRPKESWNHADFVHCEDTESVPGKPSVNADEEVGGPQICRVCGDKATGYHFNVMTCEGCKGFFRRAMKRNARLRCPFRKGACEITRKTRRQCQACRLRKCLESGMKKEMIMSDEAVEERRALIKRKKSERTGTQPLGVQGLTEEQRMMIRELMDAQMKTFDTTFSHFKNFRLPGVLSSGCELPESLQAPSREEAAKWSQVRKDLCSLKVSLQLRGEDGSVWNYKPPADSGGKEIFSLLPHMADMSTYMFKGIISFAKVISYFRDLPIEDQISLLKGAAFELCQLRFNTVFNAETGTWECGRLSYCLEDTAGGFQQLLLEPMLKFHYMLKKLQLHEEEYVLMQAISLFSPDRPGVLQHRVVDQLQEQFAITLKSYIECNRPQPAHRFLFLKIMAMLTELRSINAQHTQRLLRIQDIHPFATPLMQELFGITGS
Sequence of Cytochrome P450 3A4 (Homo sapiens) (P08684 whole entry, looked up): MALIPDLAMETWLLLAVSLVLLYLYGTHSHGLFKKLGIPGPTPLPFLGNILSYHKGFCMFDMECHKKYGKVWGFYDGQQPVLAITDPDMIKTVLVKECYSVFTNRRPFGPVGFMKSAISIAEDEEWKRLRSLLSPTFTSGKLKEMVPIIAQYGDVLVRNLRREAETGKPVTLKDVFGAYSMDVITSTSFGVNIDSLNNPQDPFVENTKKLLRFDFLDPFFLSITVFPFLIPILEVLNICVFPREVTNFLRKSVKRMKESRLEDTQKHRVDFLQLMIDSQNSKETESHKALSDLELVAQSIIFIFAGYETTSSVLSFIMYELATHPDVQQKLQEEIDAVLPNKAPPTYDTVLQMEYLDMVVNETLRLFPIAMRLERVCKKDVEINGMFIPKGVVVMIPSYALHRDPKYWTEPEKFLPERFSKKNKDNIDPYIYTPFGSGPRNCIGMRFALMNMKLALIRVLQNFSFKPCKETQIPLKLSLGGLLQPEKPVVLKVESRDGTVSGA
Sequence of Cytochrome P450 2C19 (Homo sapiens) (P33261 whole entry, looked up): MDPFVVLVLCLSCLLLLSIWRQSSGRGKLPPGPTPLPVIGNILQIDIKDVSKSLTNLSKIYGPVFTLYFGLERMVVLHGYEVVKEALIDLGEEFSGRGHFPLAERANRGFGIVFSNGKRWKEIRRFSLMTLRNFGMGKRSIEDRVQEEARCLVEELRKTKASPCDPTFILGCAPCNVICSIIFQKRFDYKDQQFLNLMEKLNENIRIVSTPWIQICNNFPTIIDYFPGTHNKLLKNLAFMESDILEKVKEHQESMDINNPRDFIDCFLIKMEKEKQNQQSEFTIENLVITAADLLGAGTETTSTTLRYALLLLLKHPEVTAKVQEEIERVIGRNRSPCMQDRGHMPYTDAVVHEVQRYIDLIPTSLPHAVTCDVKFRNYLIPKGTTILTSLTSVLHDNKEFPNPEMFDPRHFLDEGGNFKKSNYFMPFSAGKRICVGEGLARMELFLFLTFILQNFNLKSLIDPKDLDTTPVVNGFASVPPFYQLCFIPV
Sequence of Voltage-gated inwardly rectifying potassium channel KCNH2 (Homo sapiens) (Q12809 whole entry, looked up): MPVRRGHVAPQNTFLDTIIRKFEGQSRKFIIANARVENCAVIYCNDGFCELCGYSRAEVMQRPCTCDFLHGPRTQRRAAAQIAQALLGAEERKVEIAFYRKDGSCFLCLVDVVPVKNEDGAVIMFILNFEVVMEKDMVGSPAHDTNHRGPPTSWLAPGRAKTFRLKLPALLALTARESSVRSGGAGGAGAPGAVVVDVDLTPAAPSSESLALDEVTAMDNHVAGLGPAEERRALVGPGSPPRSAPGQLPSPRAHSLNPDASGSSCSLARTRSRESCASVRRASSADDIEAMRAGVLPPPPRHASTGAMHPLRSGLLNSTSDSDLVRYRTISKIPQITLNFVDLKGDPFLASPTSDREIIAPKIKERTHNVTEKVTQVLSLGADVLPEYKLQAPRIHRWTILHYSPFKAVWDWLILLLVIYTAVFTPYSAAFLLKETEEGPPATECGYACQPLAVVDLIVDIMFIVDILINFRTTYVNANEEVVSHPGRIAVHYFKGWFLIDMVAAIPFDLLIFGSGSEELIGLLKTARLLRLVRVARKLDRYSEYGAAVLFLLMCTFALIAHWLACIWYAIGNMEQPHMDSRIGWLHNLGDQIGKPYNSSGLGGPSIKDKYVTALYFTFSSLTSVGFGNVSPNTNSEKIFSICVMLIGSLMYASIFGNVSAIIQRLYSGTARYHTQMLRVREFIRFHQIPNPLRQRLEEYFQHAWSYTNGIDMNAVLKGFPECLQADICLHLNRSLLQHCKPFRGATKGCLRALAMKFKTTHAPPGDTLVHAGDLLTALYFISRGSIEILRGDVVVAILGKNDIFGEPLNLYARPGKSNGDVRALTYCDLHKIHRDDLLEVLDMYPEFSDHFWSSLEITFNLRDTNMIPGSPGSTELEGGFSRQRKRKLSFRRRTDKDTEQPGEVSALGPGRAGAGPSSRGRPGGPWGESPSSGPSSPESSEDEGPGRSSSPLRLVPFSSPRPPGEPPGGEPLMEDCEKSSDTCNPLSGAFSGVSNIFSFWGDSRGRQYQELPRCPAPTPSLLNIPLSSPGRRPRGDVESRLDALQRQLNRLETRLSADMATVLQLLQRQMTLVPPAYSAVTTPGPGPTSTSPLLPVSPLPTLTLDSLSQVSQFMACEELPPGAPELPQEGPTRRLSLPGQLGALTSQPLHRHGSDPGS
Sequence of Nuclear receptor subfamily 1 group I member 2 (Rattus norvegicus) (Q9R1A7 whole entry, looked up): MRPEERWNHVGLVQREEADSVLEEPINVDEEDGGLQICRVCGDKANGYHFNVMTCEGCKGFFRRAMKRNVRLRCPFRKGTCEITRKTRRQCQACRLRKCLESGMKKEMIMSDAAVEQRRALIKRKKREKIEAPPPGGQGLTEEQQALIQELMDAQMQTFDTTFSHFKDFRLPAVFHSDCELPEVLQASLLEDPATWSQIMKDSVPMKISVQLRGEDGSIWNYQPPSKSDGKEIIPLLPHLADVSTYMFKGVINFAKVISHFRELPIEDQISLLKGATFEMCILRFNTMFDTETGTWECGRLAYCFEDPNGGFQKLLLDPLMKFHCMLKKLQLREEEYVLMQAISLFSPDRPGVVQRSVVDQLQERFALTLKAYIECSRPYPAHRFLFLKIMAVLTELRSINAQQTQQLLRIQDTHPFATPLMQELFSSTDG

O=C(/C=C/c1ccccc1)NCCO
inactive: outcome [1] | outcome [2] | outcome [3] | Potency [4] | outcome [5] | Potency [6] | Potency [7] | max activation [8] -0.885% | outcome [9] | Potency [13]
active: Potency [10] 15.5 µM | Potency [11] 13.8 µM | Potency [12] 11.5 µM

CNC(=O)C(c1ccccc1)c1ccccc1
inactive: outcome [1] | outcome [2] | Potency [4] | outcome [14] | Potency [15] | outcome [5] | Potency [6] | Potency [7] | Potency [16] | Potency [13]

Cc1nc2ccccc2c(=O)o1
inactive: outcome [1] | outcome [2] | Potency [4] | outcome [14] | Potency [15] | outcome [5] | Potency [6] | Potency [7] | Potency [13] | Potency [17]

Nc1c(NC/C=C\COc2cc(CN3CCCCC3)ccn2)c(=O)c1=O
inactive: activity change, negative = cytotoxicity [1] 2.86% [at 15.8 µM] | activation [2] -0.0935% [at 15.8 µM] | activity, negative = inhibition [3] -1.01% [at 10.5 µM] | activation [18] -0.0658% [at 11.8 µM] | caspase activation [14] -0.539% [at 19 µM] | caspase-3/7 activation [5] -0.585% [at 19 µM] | activation [7] -1.56% [at 19 µM] | activity change, negative = inhibition [11] -15.9% [at 23.6 µM] | activity change, negative = inhibition [12] 11.8% [at 23.6 µM] | activity change, negative = inhibition [13] 0.241% [at 15.8 µM]
active: Potency [16] 12 µM | Potency [17] 6.74 µM

O=C1CC[C@H](C(=O)N2CCCCC2)N1
inactive: outcome [1] | outcome [2] | Potency [4] | outcome [14] | Potency [15] | outcome [5] | Potency [6] | Potency [7] | Potency [11] | Potency [12] | Potency [13] | Potency [17]

CCCCCCCCOC(C)=O
inactive: outcome [1] | outcome [2] | Potency [4] | outcome [14] | Potency [15] | outcome [5] | Potency [6] | Potency [7] | Potency [16] | Potency [11] | Potency [12] | Potency [13] | Potency [17]

CCC(C)(CCC(C)C)C(=O)[O-].CCC(C)(CCC(C)C)C(=O)[O-].[Zn+2] (configuration not stated)
inactive: outcome [1] | outcome [2] | Potency [4] | outcome [14] | Potency [15] | outcome [5] | Potency [6] | Potency [16] | Potency [17]
active: Potency [10] 17.8 µM | Potency [11] 17.8 µM

CCC(=O)OCCC(C)CCC=C(C)C (configuration not stated)
active: Potency [10] 20 µM | Potency [11] 25.2 µM | Potency [12] 39.9 µM | Potency [17] 12.6 µM
inactive: outcome [1] | outcome [2] | Potency [4] | outcome [14] | Potency [15] | outcome [5] | Potency [6] | Potency [7] | Potency [13]

CCCCC/C=C/CC(=O)OC
inactive: outcome [1] | outcome [2] | Potency [4] | outcome [14] | Potency [15] | outcome [5] | Potency [6] | Potency [7] | Potency [16] | Potency [10] | Potency [11] | Potency [13] | Potency [17]

NS(=O)(=O)c1ccc(Cl)c(S(N)(=O)=O)c1
inactive: outcome [1] | outcome [2] | outcome [18] | Potency [4] | outcome [14] | Potency [15] | outcome [5] | Potency [6] | Potency [7] | max activation [8] -3.93% | outcome [9] | Potency [11] | Potency [12] | Potency [13] | Potency [17]
